Records with an inconclusive call do not appear. Unmarked numbers belong to inactive results. Activity calls are given as the source filed them. The call rests on the fitted dose curve; in most records, active means well fitted activation curve with a large enough effect; inconclusive means small, poorly fitted or top-dose-only effect; inactive means flat fitted curve, though single readings scatter.

This is an account of results in PubChem BioAssay AID504362 (National Center for Advancing Translational Sciences (NCATS), 2011).

The nature of the assay: qHTS Assay for Identifying a Potential Treatment of Ataxia-Telangiectasia: SAR for Probe. As to conditions: F2112 A-T fibroblasts, NCS-induced pKAP1 AlphaLISA; series mostly up to 76.9 µM; activation: at the top concentration. An excerpt: NIH Chemical Genomics Center [NCGC] NIH Molecular Libraries Probe Centers Network [MLPCN] MLPCN Grant: MH089030-01 Assay Submitter (PI): Wei Zheng and Yosef Shiloh Ataxia-telangiectasia (A-T) is a devastating and progressive disease for which, there is no cure. Although A-T is a multisystem disease, it is stereotyped characterized by its neurological symptoms such as truncal ataxia, due to cerebellar cortical degeneration of the Purkinje and granule cells. Other symptoms of A-T are telangiectasias (dilated blood vessels), primary immunodeficiency, marked sensitivity to ionizing radiation (IR), chromosomal instability and predisposition to cancer. The underlying genetic cause of A-T is null mutations in the ATM (A-T mutated) gene. ATM is a nuclear serine/threonine kinase that functions as a master regulator of the cellular responses to double strand breaks (DSBs) in the DNA. Upon activation by DSBs, ATM phosphorylates a plethora of downstream targets, including KAP-1 on […]. KAP-1 phosphorylation occurs shortly in response to DSBs and mediates global chromatin relaxation, which facilitates DSB repair. To screen for small molecules that will compensate for the loss of ATM in cells derived from A-T patients, we monitored KAP-1 phosphorylation as a readout for ATM-like activity using an AlphaLISA assay. This set of data is for analogs of the probe molecule in the primary screening assay.
qHTS Assay Protocol: Step,Parameter,Value,Description 1. Cell Plating, 3 ul, 500 cells/well in OPTI-MEM, 1% FBS, 1% Pen/Strep 2. Incubation, 16-24 hr, 37C, 5% CO2, 95% humidity 3. Library compounds, 23 nl, 76.7 - 0.61uM dilution series final concentration 4. Incubation, 60 min, 37C, 5% CO2, 95% humidity 5. Reagent, 1 ul, 1600 ng/ml NCS in PBS + 0.05% BSA + 0.005% Tween 20 6. Incubation, 30 min, 37C, 5% CO2, 95% humidity 7. Reagent, 1 ul, Premixed detection reagents and lysis buffer 8. Reagent, 1 ul, 0.6% Antifoam A 9. Incubation, 6 hr, 25C, 95% humidity 10. Readout, EnVision, EnVision plate reader. AlphaScreen 1536-well protocol Cells were plated using medium-binding white solid-bottom tissue culture treated Kalypsys plates. Multidrop dispense of 3 uL of F2112 (hTERT immortalized A-T patient fibroblast cells). Detection reagent and lysis buffer was 3.75nM Rab-a-pKAP1 antibody bound to 75 ng/ul AlphaScreen SA donor bead, 3.75 nM Biot-M-a-KAP1 antibody bound to AlphaLISA protein A acceptor bead, 0.5x protease inhibitor cocktail and 0.25x PerkinElmer lysis buffer. EnVision protocol for 1536-well AlphaScreen read (30ms excitation, 100ms read), about 10 min/plate.
With `CC(C)=C/C=C/C(=O)c1ccccc1O`, the “activation” value is -16.1%.

Regarding `COc1c(C(=O)/C=C/c2ccccc2)ccc2c1C=CC(C)(C)O2`, the Potency was 36.8 µM (active).

Take `COc1cc(/C=C/C(=O)c2ccccc2)cc(OC)c1OC`: the Potency is 46.3 µM (active).

On to `CC1(C)C=Cc2c(O)cc(O)c(C(=O)/C=C/c3ccccc3)c2O1`, for which the Potency was 46.3 µM (active).

Consider `C=CCSc1nc2ccccc2n1C(=O)/C=C/c1ccc(OC)c(OC)c1`, for which the Potency was 14.6 µM (active).

Regarding `CN1CCN(c2nc(C3=C(c4c[nH]c5ccccc45)C(=O)NC3=O)c3ccccc3n2)CC1`, the “activation” value is 8.76%.

With `CC1(C)C=Cc2ccc(O)c(C(=O)/C=C/c3ccccc3)c2O1`, the Potency was 36.8 µM (active).

For `O=C(/C=C/c1ccccc1)n1cnc2ccccc21`, the “activation” value was -15.5%.

As for `COc1cc(/C=C/C(=O)n2cnc3ccccc32)cc(OC)c1OC`, the Potency was 13 µM (active).

For `C=CCSc1nc2ccccc2n1C(=O)/C=C/c1ccc(F)cc1`, the Potency is 9.23 µM (active).
